Compound activity: PubChem BioAssay, The Scripps Research Institute Molecular Screening Center
The list is not random: actives were taken first. Their share in the collection is about 3.4%.
GPR151 ag – activators of human GPR151. activation, % at 11.2 µM. 1% of 650,000 active. PathHunter beta-arrestin GPR151 cells, luminescence. AID 1508602. Q8TDV0; in the data active = activation above about 4.9%;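 also: 0% = median of compound wells and 100% = cells with positive control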
MITF primary – inhibitors of human MITF; O75030; inhibition, % at 2.6 µM; 0.91% of 650,000 active; AlphaScreen MITF homodimerization, bead proximity signal; AID 1259374; in the data active = inhibition above about 50%;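 also: 0% = vehicle wells with protein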
FBW7 act – human FBW7 E3 ligase activation, primary screen. AID 1259310. normalized activity (activation), % at 26.1 µM. Q969H0. 0.13% of 650,000 active. AlphaScreen FBW7–phospho-cyclin E peptide binding, activator screen; in the data active = normalized activity above about 1.9%;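 also: purified mutant Fbw7 with reduced substrate affinity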
Target sequence (Q969H0 whole entry, looked up): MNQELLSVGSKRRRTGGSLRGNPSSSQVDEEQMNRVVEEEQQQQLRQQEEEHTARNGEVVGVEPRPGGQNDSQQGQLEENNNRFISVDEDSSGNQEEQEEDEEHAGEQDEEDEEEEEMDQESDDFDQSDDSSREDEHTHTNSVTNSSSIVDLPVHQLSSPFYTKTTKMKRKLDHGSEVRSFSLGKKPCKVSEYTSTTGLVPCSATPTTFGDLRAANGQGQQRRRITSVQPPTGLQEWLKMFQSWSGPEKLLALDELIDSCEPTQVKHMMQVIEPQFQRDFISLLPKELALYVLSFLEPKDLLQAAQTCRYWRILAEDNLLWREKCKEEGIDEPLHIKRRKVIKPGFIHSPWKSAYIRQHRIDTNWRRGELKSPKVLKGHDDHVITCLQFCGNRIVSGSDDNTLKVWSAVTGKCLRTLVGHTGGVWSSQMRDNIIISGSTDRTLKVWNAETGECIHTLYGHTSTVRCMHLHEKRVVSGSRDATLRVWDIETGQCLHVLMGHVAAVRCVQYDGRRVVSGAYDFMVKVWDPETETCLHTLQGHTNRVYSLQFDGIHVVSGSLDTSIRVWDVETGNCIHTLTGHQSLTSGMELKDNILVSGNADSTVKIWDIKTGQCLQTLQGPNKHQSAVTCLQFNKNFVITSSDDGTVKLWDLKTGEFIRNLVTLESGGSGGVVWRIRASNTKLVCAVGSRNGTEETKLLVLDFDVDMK
TEAD-YAP inh – TEAD-YAP interaction inhibition | AID 1259422 | HEK-TIYL cells, TEAD-Gal4/YAP UAS-luciferase luminescence | 1.4% of 640,000 active | inhibition, % at 9.12 µM; in the data active = inhibition above about 32%;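 also: 0% = median of test compound wells and 100% = reference inhibitor wells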
GPR151 conf act – human GPR151 activation, confirmation screen; shares compounds with GPR151 ag; GPR151 PathHunter beta-arrestin cells, luminescence, 90 min; % of EA-reagent control over plate median; activation, % at 11.2 µM; 6,700 tested, under 10 active; AID 1508609;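 active = mean percent activation across replicates above the confirmation screen cutoff of 4.91%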
GPR119 counter – activates human GPR119 in a GPR151 counter-screen; 0.3% of 6,700 active; activation, % at 11.2 µM; GPR119 PathHunter beta-arrestin cells, luminescence, 90 min; 0 = compound-well median, 100 = enzyme-acceptor control; shares compounds with GPR151 ag;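 active = mean percent activation in the counterscreen above 29.09%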;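 also: counterscreen on off-target GPR119 to flag nonselective hits from the GPR151 activator screen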
Numbers without * were called inactive; / = not tested or not shown.

SMILES | GPR151 ag | MITF primary | FBW7 act | TEAD-YAP inh | GPR151 conf act | GPR119 counter
Cc1ccccc1Cn1c(=O)c2c(nc3n2CCCN3c2ccc(F)cc2)n(C)c1=O | 9.7* | -0.5 | -0.3 | 1.9 | -0.4 | 3.8
CC(C)CC(NC(=O)c1ccccc1)C(=O)OCc1ccccc1 (centres undefined) | 5.6* | 14.6 | 0.3 | 4.0 | -0.8 | -3.6
COc1cc(S(=O)(=O)N2CC(C)OC(C)C2)ccc1Cl (centres undefined) | 8.0* | -14.2 | 0.1 | -12.3 | -0.7 | -16.1
Cc1ccc2c(c1)-c1c(cnn1CC(=O)N(C)c1ccccc1C)CO2 | 7.1* | 1.5 | -0.1 | 12.6 | -0.3 | -4.3
O=C(c1cccc(Nc2nccc(-c3ccc4nc(C5CC5)[nH]c(=O)c4c3)n2)c1)N1CCCC1 | -2.8 | 21.2 | 0.7 | -20.8 | / | /
Cc1cc(C)n2nc(C(=O)OCC(=O)c3ccc(NC(=O)CC(C)C)cc3)nc2n1 | 0.1 | -11.0 | 0.0 | -4.1 | / | /
COc1ccc(C2=Nc3ccc(F)cc3C(c3cccnc3)=NN2)cc1OC | 0.7 | -8.8 | 0.1 | 2.0 | / | /
CC(C)(C)c1[nH]nc2c1C(c1ccsc1)C(C#N)=C(N)O2 (centres undefined) | 6.6* | 6.7 | -0.1 | 1.8 | 0.6 | 2.4
CNC(=O)c1ccccc1Nc1cc(Nc2ccc(N3CCOCC3)cc2OC)ncc1Br | 0.2 | 13.8 | -0.1 | 9.4 | / | /
FC1(F)Oc2ccc(Nc3nccc(-c4cncc(N5CCOCC5)c4)n3)cc2O1 | -1.8 | 22.5 | 0.5 | -2.6 | / | /
Cc1ccc(S(=O)(=O)N2CCN(c3ccccc3C)CC2)cc1 | -0.4 | -9.0 | 0.0 | 2.2 | / | /
O=C1NCC2=C1C(c1ccccc1O)Nc1ccccc1N2 (centres undefined) | 9.2* | 5.4 | -0.1 | -4.4 | -0.2 | 9.2
c1cc(C2CCCCC2)ccc1OCCOCCN1CCOCC1 | 0.4 | 6.7 | 0.0 | 8.8 | / | /
Nc1cc(Nc2ccccc2CO)c(C(F)(F)F)cn1 | -0.2 | -6.0 | -0.1 | 4.9 | / | /
COc1ccc(OC)c(C(c2sc3nc(C)nn3c2O)N2CCN(C(C)=O)CC2)c1 (centres undefined) | 1.9 | 0.8 | 0.0 | -0.4 | / | /
CC1(C)CC(=O)C=C(NNC(=O)Cc2ccccc2)C1 | -0.7 | 4.2 | 0.7 | -1.6 | / | /
COc1ccccc1NC(=O)NNC(=O)CN(C)S(=O)(=O)c1ccc(C)cc1 | 5.3* | 4.2 | 0.2 | 7.8 | 0.2 | 4.1
Cc1cccc2c1=NC(=O)/C(=C/c1[nH]c(=S)[nH]c1O)C=2 | -0.9 | 4.3 | 0.2 | -2.1 | / | /
C=CCNC(=O)c1nn2cccnc2c1Cl | 5.3* | -11.6 | 0.1 | -14.1 | 0.6 | -0.5
CCCC(=O)Nc1nn2c(-c3cccc(OC)c3)nnc2s1 | 5.2* | 0.1 | 0.0 | -4.2 | 0.4 | -4.8
C=Cc1ccc(Cn2c(C)c(CNCCC3=CCCCC3)c(C(=O)O)c2C)cc1 | 6.3* | 15.5 | 0.1 | -2.1 | -0.8 | -8.5
CCc1c(C(=O)Nc2ccc(C(C)=O)cc2)[nH]c(C)c1C(C)=O | 0.2 | -12.8 | 0.2 | -15.2 | / | /
COc1cc(OC)c(NC(=O)CCc2c(C)nc3nc(CN)nn3c2C)cc1Cl | -0.3 | 14.0 | 0.2 | -2.5 | / | /
O=C1NC(=S)NC(=O)C1=Cc1cn(-c2ccccc2)nc1-c1ccc2c(c1)OCCO2 | 0.4 | 5.2 | -0.2 | -66.9 | / | /
COc1cc2c(cc1OC)CN(Cc1cccc([N+](=O)[O-])c1)CC2 | 8.0* | 11.5 | 0.0 | -1.8 | 0.5 | 13.0
SMILES | GPR151 ag | MITF primary | FBW7 act | TEAD-YAP inh | GPR151 conf act | GPR119 counter
Cc1cc2c(cc1C)C(c1cc([N+](=O)[O-])ccc1Cl)CC(=O)N2 (centres undefined) | 5.0* | 3.5 | -0.1 | -2.1 | 1.9 | 9.9
COC(=O)c1ccc(Cn2cnc3c(nnn3-c3cc(C)cc(C)c3)c2=O)o1 | 5.0* | -14.0 | 0.2 | -3.5 | 0.2 | 1.5
COc1ccc(-c2cn3c(C(=O)N4CCc5ccccc54)csc3n2)cc1 | 18.6* | -7.7 | 0.0 | 5.2 | 0.3 | -2.0
O=C(CCC1=NS(=O)(=O)c2ccccc2N1)Nc1ccccc1 | 6.2* | 4.5 | -0.2 | 3.9 | -0.3 | -3.9
CC(C)CN1CCN(Cc2nc3ccccc3n2C)CC1CCO (centres undefined) | 1.7 | -0.7 | -0.1 | 2.4 | / | /
Cc1ccc(S(=O)(=O)N2N=C3CCCCC3C2(O)C(F)(F)F)cc1 (centres undefined) | 0.4 | 4.4 | 0.0 | -9.2 | / | /
C=CCNc1nc(-c2ccc(OC)c3ccccc23)cs1 | 5.4* | 16.3 | 0.0 | 0.2 | -0.1 | -4.0
CC(C)(C)n1nnnc1C(c1cccnc1)N1CCN(c2ccccc2F)CC1 (centres undefined) | 8.4* | 2.8 | -0.1 | 4.7 | 0.3 | 9.7
CCOC(=O)N(CC#N)c1ccc(C)cc1 | 0.5 | 6.2 | -0.1 | -3.8 | / | /
COCCNC(=O)C1CCCN(S(=O)(=O)c2c(C)noc2/C=C/c2cccs2)C1 (centres undefined) | 5.3* | -8.4 | -0.4 | -0.3 | 0.9 | 3.8
NC(=O)c1ccccc1Nc1ccnc(Nc2ccc(N3CCNCC3)cc2)c1 | -0.1 | 7.6 | -0.7 | 4.2 | / | /
CC(C)(c1ccc(O)cc1)c1ccc(O)cc1 | -1.2 | 9.1 | 0.2 | -3.8 | / | /
O=C1CC(c2cccc3ccccc23)C2=C(CCCC2=O)N1 (centres undefined) | -0.5 | 3.3 | 0.0 | -1.2 | / | /
CNC(=O)C1CCN(S(=O)(=O)c2ccccc2)CC1 | -0.5 | 9.1 | -0.1 | 1.0 | / | /
CCC(=O)Nc1ccc(N2CCN(C(=O)C(C)C)CC2)c(Cl)c1 | -0.8 | -1.4 | -0.1 | -1.1 | / | /
CC(C)(C)c1ccc(OCC(O)CNC2CCCC2)cc1 (centres undefined) | 12.4* | -7.3 | 0.1 | -2.5 | 0.2 | 14.9
COc1ccccc1-c1nnc(NC(=O)c2ccc([N+](=O)[O-])s2)o1 | 14.6* | 5.8 | 0.1 | 0.2 | 0.7 | 8.9
Cc1ccn2c(C(=O)Nc3ccc(Cl)cc3)c(C)nc2c1 | 5.5* | 14.9 | 0.2 | -7.4 | 0.7 | 3.0
OCCC1CN(CC2CCCCC2)CCN1Cc1ccc(F)cc1 (centres undefined) | 1.3 | 8.5 | 0.0 | -2.0 | / | /
CCC1=Nc2cc(C(=O)NC)ccc2Sc2ccccc21 | 0.4 | -14.6 | -0.2 | 2.8 | / | /
CCN(CC)c1nc(C)c([N+](=O)[O-])c(C)c1C(N)=O | 6.5* | -15.7 | 0.1 | -11.5 | 0.0 | 2.2
CNC(=O)c1ncccc1Nc1cc(Nc2ccc(C(=O)N(C)C)cc2OC)ncc1C(F)(F)F | 0.0 | -4.0 | -0.1 | -12.9 | / | /
